Results from PubChem BioAssay AID493131 (Broad Institute, 2011).
Out of some 340,000 compounds screened, about 3,300 (0.97%) were called active.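 How the source made its calls: active means mean activation above about 17%, with every replicate also reaching it (limit read from the data, passing the limit was not always enough); inconclusive means only one of the two conditions met; inactive means the rest.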 What follows is part of a selection rich in actives, with near analogues and random picks from the rest.

What follows are compounds tested against Protein FosB (Mus musculus) (UniProt P13346) (assay: activators of delta FosB homodimer, primary screen, biochemical, fluorescence polarization, TAMRA-CDK5 oligo, single point (AID 493131;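 further: fluorescence polarization rise as delta FosB binds a TAMRA Cdk5 AP-1 oligo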)). Details: purified delta FosB, at 25 µM, active compounds read high, percent of positive-control signal above neutral wells.
Chain of Protein FosB (Mus musculus) (P13346 whole entry, looked up): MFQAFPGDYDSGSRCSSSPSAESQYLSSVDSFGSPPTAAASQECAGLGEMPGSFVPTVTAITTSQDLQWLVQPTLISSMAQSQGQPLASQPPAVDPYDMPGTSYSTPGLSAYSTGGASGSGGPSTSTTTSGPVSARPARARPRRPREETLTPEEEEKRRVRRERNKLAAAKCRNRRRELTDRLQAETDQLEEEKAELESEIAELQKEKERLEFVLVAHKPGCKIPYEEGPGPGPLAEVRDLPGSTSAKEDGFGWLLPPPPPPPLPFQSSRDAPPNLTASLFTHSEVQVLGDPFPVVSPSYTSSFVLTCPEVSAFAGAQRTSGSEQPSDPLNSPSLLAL
With `O=[N+]([O-])c1ccc(N2CCN(c3ccc(O)cc3)CC2)c(Cl)c1` the activation was -9.93% (inactive).
With `CCCCOc1ccc(CON(C(C)=O)C(C)=O)cc1Cl` the activation was -3.14% (inactive).
`O=C(CN1C(=O)S/C(=C\c2ccccc2Cl)C1=O)NC1C=CS(=O)(=O)C1` (centres undefined) was tested, and the activation was -2.97% (inactive).
For `CCOCCCNC(=O)C(NC(=O)c1ccc(=O)[nH]c1)c1ccc(Cl)cc1` (centres undefined), the activation was -7.55% (inactive).
In the case of `COc1ccc(Nc2nc(NCc3ccco3)nc(N/N=C/c3ccccc3Cl)n2)cc1`, the activation is reported as 43% (active).
`O=C(CN1CCN(S(=O)(=O)c2ccc(Cl)s2)CC1)N1CCCCC1` was tested, and the activation was -6.89% (inactive).
`S=C(NCc1ccc2c(c1)OCO2)NCc1ccco1` was tested, and the activation was -2.47% (inactive).
With `Cc1ccc2occ(/C=N/NC(=O)c3ccccc3C)c(=O)c2c1` the activation was -9.18% (inactive).
For `CC1(C(=O)O)CCC(C(=O)Nc2ccc(Cl)c(Cl)c2)C1(C)C` (centres undefined), the activation was -5.56% (inactive).
With `COc1cccc(CNC(=O)c2cccnc2Sc2ccc(Cl)cc2)c1` the activation was -12% (inactive).
In the case of `COc1cccc(NC(=O)CN(C)C(=O)Cc2ccc(Cl)cc2Cl)c1`, the activation is reported as -4.55% (inactive).
With `Cc1nn(C)cc1S(=O)(=O)N1CCN(c2ccc(F)cc2)CC1` the activation was -3.96% (inactive).
In the case of `CCOC(=O)C1=C(O)/C(=C/c2ccc(OCC(=O)Nc3ccc(C)cc3)cc2)N=C1C`, the activation is reported as 30.5% (active).
In the case of `COc1ccc(CCN2C(=O)CC(N3CCC(C(N)=O)CC3)C2=O)cc1OC` (centres undefined), the activation is reported as -2.97% (inactive).
In the case of `Cc1sc2ncnc(N3CCC(C(=O)Nc4nc5ccc(Cl)cc5s4)CC3)c2c1C`, the activation is reported as 43.5% (active).
With `CCOc1ccccc1NC(=O)Cn1ncc2ccc([N+](=O)[O-])cc21` the activation was -5.27% (inactive).
For `CN(C)CCN(C(=O)CN1C(=O)c2ccccc2C1=O)c1nc2cc3c(cc2s1)OCCO3`, the activation was 38% (active).
With `O=C1CCNCCN1[C@H](CO)Cc1ccccc1` the activation was -2.28% (inactive).
With `COC(=O)c1c(C(=O)OC)c(-c2cccc(C)c2)n2c1CS(=O)C2` (centres undefined) the activation was -2.6% (inactive).
With `O=C(CN(Cc1ccccc1)C(=O)CCC(=O)Nc1ccccn1)NCCc1ccccc1` the activation was -12.5% (inactive).
For `COc1ccc(OC)c(C(=O)c2ccc(Cl)cc2)c1`, the activation was 6.81% (inactive).
For `Cc1ccc(NC(=O)COc2ccc(/C=C3/NC(=O)NC3=O)cc2)cc1`, the activation was 73.1% (active).
With `Cc1cc(C)c2nc3nc(C)cc(C)c3c(N)c2c1` the activation was 25.9% (active).
With `CC(Oc1cc2oc(=O)c3c(c2cc1Cl)CCCC3)C(=O)NCc1ccncc1` (centres undefined) the activation was -1.99% (inactive).
In the case of `COc1ccc2sc(N(CCCN(C)C)C(=O)c3ccc(S(=O)(=O)N(C)C4CCCCC4)cc3)nc2c1`, the activation is reported as 15.3% (inactive).
`Cc1ccc(C)c(S(=O)(=O)N(C)c2ccc(OC(=O)C3CCN(C(=O)c4ccc(F)cc4)CC3)cc2)c1` was tested, and the activation was -7.71% (inactive).
With `COc1ccc(NS(=O)(=O)c2ccc(NC(=O)c3ccc(N(C)S(C)(=O)=O)cc3)cc2)cc1` the activation was 43.3% (active).
`O=C(O)C1CCN(S(=O)(=O)N2CCOCC2)CC1` was tested, and the activation was 1.05% (inactive).
With `COc1ccc(Cn2c(=S)[nH]c3cc(C(=O)N4CCCCC4)ccc3c2=O)cc1` the activation was 67.5% (active).
In the case of `CCOc1cc2ccccc2cc1C(=O)Nc1ccccn1`, the activation is reported as -0.935% (inactive).
With `COc1ccc([N+](=O)[O-])cc1N(CC(O)Cn1nnc2ccccc21)S(=O)(=O)c1ccc(C)cc1` (centres undefined) the activation was -8.08% (inactive).
With `C=CCc1ccccc1OCC(O)CN1CCN(CCO)CC1` (centres undefined) the activation was -2.68% (inactive).
With `CCn1ccnc1CNC(=O)CC1C(=O)NCCN1Cc1ccc(F)cc1Cl` (centres undefined) the activation was -11.3% (inactive).
For `O=C(COC(=O)c1ccc(S(=O)(=O)N2CCc3ccccc3C2)cc1)NC(=O)NCc1ccco1`, the activation was 61.2% (active).
With `CC(NC(=O)COC(=O)CCC(=O)c1ccc(Cl)cc1)c1ccccc1` (centres undefined) the activation was -9.29% (inactive).
With `CC(C)NS(=O)(=O)c1ccc(OCC(=O)Nc2ccc3c(c2)OCCO3)cc1` the activation was -10.5% (inactive).
In the case of `S=c1c2[nH]cnc2ncn1CCSc1ncnc2nc[nH]c12`, the activation is reported as 3.83% (inactive).
In the case of `CC(C)Cn1c(N)c(C(=O)COC(=O)CN2C(=O)C3CC=CCC3C2=O)c(=O)n(C)c1=O` (centres undefined), the activation is reported as -11.5% (inactive).
`OCCNc1nc(Nc2ccc(Cl)c(Cl)c2)nc2ccccc12` was tested, and the activation was 47% (active).
`COc1ccc(C(CNC(=O)c2ccc(S(=O)(=O)Nc3ccccc3F)cc2)N(C)C)cc1` (centres undefined) was tested, and the activation was 1.38% (inactive).
For `C#CCOCCOCCOCCNc1nc(N2CCN(C(=O)[C@H](CCCCN)n3cc(CCC(=O)O)nn3)CC2)nc(N2CCN(C(=O)[C@H](CCCCN)n3cc(CC(C)O)nn3)CC2)n1` (some centres undefined), the activation was 2.6% (inactive).
`Cc1ccc(S(=O)(=O)NCc2ccc(C(=O)NC3CCC(C)CC3)cc2)cc1` (centres undefined) was tested, and the activation was 1.88% (inactive).
With `Cc1ccc(OS(=O)Nc2cccc3nccnc23)cc1` (centres undefined) the activation was -0.877% (inactive).
`CC1C(=O)Nc2ccccc2N1C(=O)c1ccc(F)cc1F` (centres undefined) was tested, and the activation was 1.98% (inactive).
For `COc1cc(OC)cc(C(=O)NC(C(=O)N2CCC2)C(C)C)c1` (centres undefined), the activation was 0.275% (inactive).
`CC(=O)Nc1ccc(S(=O)(=O)N2CCSCC2)cc1` was tested, and the activation was -10.4% (inactive).
For `Cn1ccnc1SCC(=O)Nc1ccc2c(c1)OCCO2`, the activation was -4.18% (inactive).
For `Cc1ccc2c(c1)C1CN(C)CCC1N2S(=O)(=O)c1ccc(Oc2ccc([N+](=O)[O-])cc2)cc1` (centres undefined), the activation was 60.9% (active).
With `CC(=O)N1CC(=O)N(CC(=O)Nc2ccc(Br)cc2)C1=S` the activation was -0.232% (inactive).
With `O=C(Nc1ccccc1C(F)(F)F)c1cc(-c2ccc(O)cc2)on1` the activation was 0.0145% (inactive).
For `Cc1ccc(C(C)C)c(OCCSc2nc3ccccc3n2CC(=O)O)c1`, the activation was -20.9% (inactive).
In the case of `Cc1oc(-c2cccc(Cl)c2)[n+]([O-])c1C`, the activation is reported as 7.9% (inactive).
In the case of `CS(=O)(=O)N(CC(=O)N1CCCC1)Cc1ccccc1`, the activation is reported as -9% (inactive).
With `COc1ccc(C(CNC(=O)c2cccc(S(=O)(=O)Nc3ccc(Br)cc3)c2)N(C)C)cc1` (centres undefined) the activation was 14% (inactive).
For `COc1ccc(NS(=O)(=O)c2ccc(C(=O)Nc3c(C)n(C)n(-c4ccccc4)c3=O)cc2)cc1`, the activation was 1.19% (inactive).
For `Cc1cc(NC(=O)Nc2c[nH]c(=O)[nH]c2=O)ccc1Br`, the activation was 27% (active).
For `O=C(NCc1ccco1)c1cc2sccc2n1Cc1ccc(F)cc1`, the activation was -6.3% (inactive).
With `CN(C)C(=O)CSc1n[nH]c(-c2ccco2)n1` the activation was 7.7% (inactive).
For `Cc1cccc(C(=O)Nc2ccccc2-c2nnn(CC(=O)Nc3ccc4c(c3)OCCO4)n2)c1`, the activation was 20.1% (active).
`Cc1c(C#N)c2ncn(CC#N)c(=O)c2n1-c1ccccc1` was tested, and the activation was -7.05% (inactive).
With `CCN(CC(=O)Nc1c(F)cccc1F)C(=O)Cc1cccs1` the activation was 3.46% (inactive).
For `O=C(Nc1ccccc1)c1ccc(NC(=O)c2cccs2)cc1`, the activation was 19% (active).
With `COc1ccccc1CC(=O)Nc1ccc(S(=O)(=O)N2CCCC2)cc1` the activation was -8.89% (inactive).
In the case of `CCCCC1N2CC3([N+](=O)[O-])CN1CC([N+](=O)[O-])(C2)C3(C)C` (centres undefined), the activation is reported as 0.0626% (inactive).
With `CS(=O)(=O)c1ccc(-c2nnn(CC(=O)Nc3ccc4c(c3)OCCO4)n2)cc1` the activation was 37.1% (active).
In the case of `O=C(Cc1ccc(Br)cc1)NCCN1CCOCC1`, the activation is reported as 7.04% (inactive).
With `Cc1cc(C)n(CC(O)COc2ccc(C(C)(C)C)cc2)n1` (centres undefined) the activation was -7.22% (inactive).
With `CNc1nc(SC)nc(N(C#N)CC(=O)OC)n1` the activation was 0.989% (inactive).
With `COc1ccc(-n2cnc3cc(NCc4ccco4)ccc32)cc1` the activation was -0.508% (inactive).
For `Cc1nn(Cc2ccc(Cl)cc2)c(Cl)c1/C=N/NC(=O)CNc1ccccc1F`, the activation was 20.3% (active).
In the case of `O=C(COC(=O)c1cnccn1)Nc1cccc2ccccc12`, the activation is reported as -2.31% (inactive).
In the case of `O=C(COc1ccccc1)Nc1ccc(F)cc1`, the activation is reported as -2.09% (inactive).
`CCOc1ccc(OCC(=O)Nc2c3c(nn2C(C)(C)C)CS(=O)(=O)C3)cc1` was tested, and the activation was -1.81% (inactive).
In the case of `COc1ccc(/C=C/C(=O)Nc2ccc(C)cc2)cc1S(=O)(=O)N1CCOCC1`, the activation is reported as -1.41% (inactive).
For `O=C(NNC(=O)c1ccc2ccccc2c1)c1ccc(Cl)cc1`, the activation was 4.76% (inactive).
With `Nc1ccn(CC(=O)N2CCN(c3ccccn3)CC2)c(=O)n1` the activation was -4.48% (inactive).
For `C=CCn1c(Oc2ccc(C(=O)OC)cc2)nc2c1c(=O)n(C)c(=O)n2C`, the activation was 2.74% (inactive).
With `Cn1c(=O)oc2cc(S(=O)(=O)N3CCC(C(=O)Nc4ccc(OC(F)(F)F)cc4)CC3)ccc21` the activation was 32.2% (active).
With `Cc1ccccc1-c1nc(CS(=O)(=O)CC(=O)N2CCc3ccccc3C2)c(C)o1` the activation was -5.6% (inactive).
With `CCCCC(c1nnnn1CS(=O)(=O)c1ccc(C)cc1)N1CCC(C(N)=O)CC1` (centres undefined) the activation was -1.34% (inactive).
In the case of `COc1ccccc1NC(=O)C1=C(C)Nc2nnnn2C1c1cccc(Br)c1` (centres undefined), the activation is reported as 27.9% (active).
In the case of `CCCc1nnc(SCC(=O)Nc2ccc(C(=O)OCC)cc2)o1`, the activation is reported as -7.89% (inactive).
With `O=C(COCc1cc(-c2ccc3c(c2)OCO3)on1)N1CCN(c2cccc(Cl)c2)CC1` the activation was -10.2% (inactive).
With `Cc1ccc(OCC(=O)NCCCNC(=O)c2cccnc2)cc1C` the activation was 2.57% (inactive).
With `COc1ccc(Cn2c(=S)[nH]c3cc(C(=O)NCCCN4CCOCC4)ccc3c2=O)cc1` the activation was -7.8% (inactive).
In the case of `CC(C)C(NC(=O)c1cccc(S(=O)(=O)N2CCOCC2)c1)C(=O)NCCc1ccccn1` (centres undefined), the activation is reported as -1.29% (inactive).
In the case of `CCCOc1ccc(/C=N/NC(=O)C2CC2)c(OCCC)c1`, the activation is reported as -10.6% (inactive).
With `NC(=O)c1cc(S(=O)(=O)N2CCCC2)ccc1OCc1ccc(F)cc1` the activation was -1.72% (inactive).
With `O=C1c2ccccc2C(=O)N1CCCCCCN1C(=O)c2ccccc2C1=O` the activation was -2.1% (inactive).
